Screening results from PubChem.
CBFb-RUNX1 inh: inhibitors of human CBF-beta and RUNX1 interaction | Q01196+Q13951 | AlphaScreen CBFb-His/RUNX1-biotin binding, biochemical | Potency, µM (series often up to 59.8 µM), inactives show at the highest dose activity, negative = inhibition, actives largely listed as inhibitors | 230,000 tested, under 10 active | AID 1477; active means well fitted curve in the direction sought with a large enough effect; inconclusive means small, poorly fitted or top-dose-only effect, or another doubt; inactive means no such curve, though single readings can be large; an effect the other way counts as inactive or inconclusive; further: % of control where 0% means no effect
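Bead-based AlphaScreen assay; binding partners His-tagged CBF-beta and biotinylated RUNX1 at 30 nM each. Compound exposure 15 min after a 20-min protein preincubation; bead step 90 min; all steps at room temperature.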
KDM4E inh: blocks human JMJD2E demethylase activity; Potency, µM (top dose mostly 57.1 µM), for inactives: top-dose activity change, negative = inhibition, most hits filed as inhibitors; actives 1.6% (n = 230,000); JMJD2E catalytic domain, FDH-coupled NADH fluorescence (FDH is formaldehyde dehydrogenase); B2RXH2;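 further: potency means the concentration at half of the fitted maximal effect; 0% = wells with enzyme and -100% = buffer wells without enzyme; nearly all actives have a fitted effect of over 50% in size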
Target sequence (B2RXH2 1-337 limits assumed): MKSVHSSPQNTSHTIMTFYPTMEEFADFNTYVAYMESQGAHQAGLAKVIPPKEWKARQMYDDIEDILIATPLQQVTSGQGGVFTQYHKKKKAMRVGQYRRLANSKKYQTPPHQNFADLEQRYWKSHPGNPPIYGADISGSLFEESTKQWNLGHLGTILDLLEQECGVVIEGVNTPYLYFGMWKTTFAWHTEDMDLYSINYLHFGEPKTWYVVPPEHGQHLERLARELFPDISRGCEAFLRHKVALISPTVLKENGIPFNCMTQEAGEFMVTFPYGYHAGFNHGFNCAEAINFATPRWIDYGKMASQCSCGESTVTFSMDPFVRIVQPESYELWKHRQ
HTT ATP protect: protects HTT-Q103 PC12 cells, measured by ATP; Potency, µM (titrated, usually from 56.4 µM), inactives show cytoprotection (ATP increase), most hits filed as activators; PC12 HTT-Q103 induced, cytoprotection, ATP luminescence, 40 h; actives 0.14% (n = 230,000); active means well fitted curve in the direction sought with a large enough effect; inconclusive means small, poorly fitted or top-dose-only effect, or another doubt; inactive means no such curve, though single readings can be large; an effect the other way counts as inactive or inconclusive; further: potency means the concentration at half of the fitted maximal effect; % of control where 0% means no effect; nearly all actives have a fitted effect of over 45% in size
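Quantitative HTS on tebufenozide-induced (100 nM) PC12 cells expressing HTTQ103 exon 1–GFP; compounds tested as a concentration series; survival measured via cellular ATP.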
HPGD inh: inhibitors of human 15-hydroxyprostaglandin dehydrogenase (HPGD) | actives 4.3% (n = 150,000) | Potency, µM, for inactives: at the highest dose activity change, negative = inhibition, most hits filed as inhibitors | purified HPGD, NADH fluorescence kinetic, PGE2 substrate | P15428 | AID 894; further: potency means the concentration at half of the fitted maximal effect; on the % scale 0 is the no-effect control and ±100 the full control effect
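NADH formation kinetics: reaction with 30 uM PGE2 and 1 mM NAD+ (final), 20 nM enzyme, Tris-HCl pH 8 with Tween 20, after 15 min compound preincubation at room temperature. Fluorescence change, last versus first of five reads.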
HTT aggregate: mutant huntingtin aggregation inhibition | Potency, µM (series often up to 46.1 µM), for inactives: at the highest dose activity change, negative = inhibition, usual class: inhibitors | PC12 HttQ103-GFP aggregates, Acumen cytometry, 40 h | actives 1.1% (n = 220,000) | AID 1688; active means well fitted curve in the direction sought with a large enough effect; inconclusive means small, poorly fitted or top-dose-only effect, or another doubt; inactive means no such curve, though single readings can be large; an effect the other way counts as inactive or inconclusive; further: potency means the concentration at half of the fitted maximal effect; on the % scale 0 is the no-effect control and ±100 the full control effect; nearly all actives have a fitted effect of over 60% in size
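Read-out: GFP aggregate count by laser scanning cytometer (488 nm excitation, 500-530 nm emission, 1–25 µm objects >6 SD above background). Cells: PC12, inducible HTTex1-Q103-GFP, 100 nM tebufenozide; compounds titrated.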
ALDH1A1 block: blocks purified human ALDH1A1 activity; P00352; Purified ALDH1A1, NADH fluorescence, propionaldehyde substrate; Potency, µM (doses to about 75.3 µM), inactives show top-dose activity, negative = inhibition, most hits filed as inhibitors; actives 7.3% (n = 220,000); AID 1030;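 further: potency means the concentration at half of the fitted maximal effect; plate controls were no enzyme wells and a reference inhibitor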
The depositor's hits bear a star; ? = inconclusive; . = no result shown; ! = not confirmed by another sample; [ ] = another dose, or the depositor's remark. A selection: hits, their analogues and other compounds. The true share with any hit is near 9.8%. Unless noted, the call rests on the fitted dose curve; in most records, active means well fitted inhibition curve with a large enough effect (not every such curve was filed as active); inconclusive means small, poorly fitted or top-dose-only effect, or another doubt; inactive means no such curve, though single readings can be large or run the other way.

SMILES	CBFb-RUNX1 inh	KDM4E inh	HTT ATP protect	HPGD inh	HTT aggregate	ALDH1A1 block
O=C(NCc1ccc(C(=O)N2CCC3(CC2)OCCO3)cc1)c1ccc2c(c1)OCO2	0.0%	2.6%	-11.0%[0.074 µM]	-18.3%	17.1%	7.6%
CCN(CC)C(=O)c1ccc(NC(=O)c2cccc(F)c2)cc1	4.6%	-3.3%	-2.4%[10 µM]	14.1µM*	-5.1%	1.1%
C[C@H](N[C@@H](C)CCc1ccccc1)[C@H](O)c1ccc(O)cc1	.	.	16.7%[1.9 µM]	.	.	.
COc1ccc(Cn2c(N)c(C(=O)NCc3ccco3)c3nc4ccccc4nc32)cc1	17.2%	?	-33.1%	?	?	?
Cc1ccc(N2C(=O)NC(=O)/C(=C/c3cnc(-c4ccccc4)nc3)C2=O)cc1C	-5.8%	12.6µM*	.	20µM*	12.0%	?
N[C@]1(C(=O)O)CC[C@@H](C(=O)O)C1	.	.	-7.3%[1.9 µM]	.	.	.
COC(=O)C(C)Oc1cc(C)cc2oc(=O)c3c(c12)CCCC3 (configuration not stated)	8.6%	?	-13.8%	?	9.0%	?
CN(C)c1ccc(N(C)C)cc1	-8.2%[21.7 µM]	.	-51.8%	-26.6%	.	?
C[C@H]1CCCC(=O)CCC/C=C/c2cc(O)cc(O)c2C(=O)O1	-3.8%	-27.9%	-27.9%	14.1µM*!	-29.7%	14.1µM*
O=C(N/N=C/c1c(O)n(CCc2ccc(F)cc2)c(=O)[nH]c1=O)c1ccncc1	?	?	-10.5%	.	14.5%	?
Brc1c(Br)c(Br)c2n[nH]nc2c1Br	7.3%	?	3.4%	?	.	?
CCC(C)n1c(O)c(C(c2ccccn2)c2c(O)n(C(C)CC)c(=S)[nH]c2=O)c(=O)[nH]c1=S (configuration not stated)	-13.5%	?	-0.9%[10 µM]	31.6µM*	-11.5%	7.08µM*
O=C(Nc1nnc(SCc2ccccc2Cl)s1)C1COc2ccccc2O1 (configuration not stated)	2.2%	-20.3%	-6.7%	15.8µM*	-10.2%	?
O=C(CCN1CCOCC1)NCC(=O)Nc1ccc(Br)cc1C(=O)c1ccccc1	-0.7%	1.2%	-5.6%	-11.2%	-12.7%	5.0%
COc1ccc2c3c([nH]c2c1)C(C)=NCC3	3.1%	?	-19.5%	?	15.8µM*	?
O=C(CNC(=O)c1cccs1)NCC(=O)OCC(=O)c1ccc([N+](=O)[O-])cc1	-1.9%	6.5%	-13.0%	.	3.4%	2.24µM*
c1ccc(P(c2ccccc2)c2ccccc2)cc1	7.0%[21.7 µM]	.	1.0%	.	.	.
NC[C@@H](O)CSP(=O)(O)O	.	.	-4.4%[10 µM]	-7.3%	.	5.5%[13.5 µM]
COc1ccc(-c2nc3ccccc3c(=O)o2)cc1	3.7%	25.1µM*	-37.2%[10 µM]	.	-15.3%[9.22 µM]	?
CC(=O)OCC1=C(C(=O)O)N2C(=O)C(NC(=O)CCCC(N)C(=O)O)C2SC1 (configuration not stated)	?	8.91µM*	-21.7%	-16.9%	.	-0.4%
CC(C)C(=O)c1cn(Cc2ccccc2C#N)c2ccccc12	13.5%	-3.2%	-13.2%[0.074 µM]	-3.4%	-16.6%	7.2%
O=C1/C(=C\c2cc3c(cc2Br)OCO3)N2CCC1CC2	-2.6%	3.8%	-50.1%[10 µM]	?	?	3.16µM*
O=C(c1ccc(CS(=O)(=O)c2ccc(Br)cc2)o1)N1CCC2(CC1)OCCO2	2.3%	-3.3%	-13.1%[0.074 µM]	-4.9%	17.6%	-2.7%
